According to PubChem BioAssay AID1159580 (chemical genetic matrix, 2015):
Screen size: about 5,500 compounds; about 2,000 (36%) were called active. Not shown: some 18% with an inconclusive outcome. Rule as the data show it: active = normalized growth mostly below about 0.91 (no sharp cut-off); inconclusive = no clear call, values can overlap the other calls; inactive = mostly above about 0.92. Some of the results follow.

Assay: chemical genetic growth profiling, strain panel (AID 1159580);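 also: tested at 20 µM; growth read once vehicle control cultures reached saturation at 30 °C; 1 = growth at the plate median or of vehicle wells; lower values mean less growth of the strain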
Details: S. cerevisiae deletion strains, growth OD

Measured: normalized growth

Cc1ccc(C)n1-c1ccc(/C=C2/C(=O)Nc3ccccc32)cc1
inactive: locus YAR019C, strain CDC15, active compounds read low 0.957 | locus YBL105C, strain PKC1, active compounds read low 0.973 | locus YBR135W, strain CKS1, active compounds read low 0.975 | locus YBR136W, strain MEC1, active compounds read low 0.972 | locus YBR160W, strain CDC28, active compounds read low 0.962 | locus YDL017W, strain CDC7, active compounds read low 0.971 | locus YDL028C, strain MPS1, active compounds read low 0.964 | locus YDL101C, strain DUN1, active compounds read low 0.979 | locus YDL108W, strain KIN28, active compounds read low 0.968 | locus YDL132W, strain cdc53, active compounds read low 0.974 | locus YDL214C, strain PRR2, active compounds read low 0.91 | locus YDR052C, strain DBF4, active compounds read low 0.986 | locus YDR054C, strain cdc34, active compounds read low 0.983 | locus YDR226W, strain ADK1, active compounds read low 0.968 | locus YDR477W, strain SNF1, active compounds read low 0.931 | locus YER123W, strain YCK3, active compounds read low 0.903 | locus YER133W, strain GLC7, active compounds read low 0.932 | locus YFL009W, strain cdc4, active compounds read low 0.947 | locus YFL029C, strain CAK1, active compounds read low 0.957 | locus YFR003C, strain YPI1, active compounds read low 0.981 | locus YFR019W, strain FAB1, active compounds read low 0.948 | locus YFR028C, strain CDC14, active compounds read low 0.976 | locus YGR040W, strain KSS1, active compounds read low 0.945 | locus YGR052W, strain FMP48, active compounds read low 0.925 | locus YGR092W, strain DBF2, active compounds read low 0.839 | locus YHR079C, strain IRE1, active compounds read low 0.832 | locus YHR082C, strain KSP1, active compounds read low 0.907 | locus YHR205W, strain SCH9, active compounds read low 0.857 | locus YIL147C, strain SLN1, active compounds read low 0.97 | locus YJL095W, strain BCK1, active compounds read low 0.878 | locus YJL128C, strain PBS2, active compounds read low 0.973 | locus YJL157C, strain FAR1, active compounds read low 0.923 | locus YJR016C, strain ILV3, active compounds read low 0.972 | locus YJR066W, strain TOR1 (second series), active compounds read low 0.912 | locus YJR066W, strain TOR1, active compounds read low 0.794 | locus YKL048C, strain ELM1, active compounds read low 0.963 | locus YKL067W, strain YNK1, active compounds read low 0.887 | locus YKL101W, strain HSL1, active compounds read low 0.939 | locus YKL193C, strain SDS22, active compounds read low 0.979 | locus YKL203C, strain TOR2, active compounds read low 1.02 | locus YLR133W, strain CKI1, active compounds read low 0.926 | locus YLR403W, strain SFP1, active compounds read low 0.925 | locus YML070W, strain DAK1, active compounds read low 0.916 | locus YMR001C, strain CDC5, active compounds read low 0.97 | locus YMR205C, strain PFK2 (second series), active compounds read low 0.932 | locus YMR277W, strain FCP1, active compounds read low 0.957 | locus YNL006W, strain LST8, active compounds read low 0.976 | locus YNL020C, strain ARK1, active compounds read low 0.936 | locus YNL161W, strain CBK1, active compounds read low 0.975 | locus YNL183C, strain NPR1, active compounds read low 0.936 | locus YNL207W, strain RIO2, active compounds read low 0.974 | locus YNL222W, strain SSU72, active compounds read low 0.978 | locus YNL307C, strain MCK1 (second series), active compounds read low 0.947 | locus YOL078W, strain AVO1, active compounds read low 0.972 | locus YOL136C, strain PFK27, active compounds read low 0.9 | locus YOR061W, strain CKA2, active compounds read low 0.932 | locus YOR119C, strain RIO1, active compounds read low 0.942 | locus YOR231W, strain MKK1, active compounds read low 0.863 | locus YOR329C, strain SCD5, active compounds read low 0.977 | locus YPL031C, strain PHO85, active compounds read low 0.931 | locus YPL153C, strain RAD53, active compounds read low 0.92 | locus YPL204W, strain HRR25, active compounds read low 0.935 | locus YPL209C, strain IPL1, active compounds read low 0.977 | locus YPR025C, strain CCL1, active compounds read low 0.971 | locus YPR106W, strain ISR1, active compounds read low 0.968 | locus YPR111W, strain DBF20, active compounds read low 0.958 | strain NNK1, active compounds read low 0.959 | strain TSCII, active compounds read low 0.967
active: locus YHR030C, strain SLT2, active compounds read low 0.662 | locus YLR113W, strain HOG1, active compounds read low 0.837 | locus YPL256C, strain CLN2, active compounds read low 0.855
